# Data taken from PubChem BioAssay (NCI).
# Compounds without any hit were thinned out: in the full panel of roughly 83,000, 20% have a hit.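 Single-concentration screen, 48 h exposure, 96-well plates. Endpoint: percent growth. Below 10 = active.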 Active and inactive are the calls of the source.
# Test system: HS 578T breast
# Test: NCI-60 one-dose screen, 48 h (100 = growth as untreated, 0 = no growth, -100 = all killed)
# Details: 10 µM
row,Structure (SMILES),growth
1,NS(=O)(=O)c1ccc(NC(=O)CSc2ccc(-c3ccc(Cl)cc3)nn2)c(Br)c1,4.72% (active)
2,Clc1ccc2c(N/N=C/c3c[nH]c4ccc(Br)cc34)ccnc2c1,-58.5% (active)
3,Cc1ccc(-c2ccc(SCC(=O)Nc3ccc(S(N)(=O)=O)cc3Br)nn2)cc1,31.9% (inactive)
4,CC(=O)Nc1ccc(-c2cn(-c3cccc(C(=O)Nc4cccc(OC(F)(F)F)c4)c3)nn2)cn1,53.7% (inactive)
5,CCOC(=O)N/C(=C1/OCCN1C)[P+](c1ccccc1)(c1ccccc1)c1ccccc1,62.4% (inactive)
6,O=C(NO)c1ccc(CNc2nc(-c3ccccc3)c3ccccc3n2)cc1,2.21% (active)
7,Cc1cc(C)nc(NS(=O)(=O)c2ccc(N/C(N)=N/c3nccc(-c4cccs4)n3)cc2)n1,77.7% (inactive)
8,COc1cnc2c(c1)C(=O)c1c-2n(CCCNCCO)c(=O)c2cc(OC)c(OC)cc12,105% (inactive)

# Test system: NCI/ADR-RES ovarian
# Test: as above
# Details: 10 µM
row,Structure (SMILES),growth
1,Cc1ccc(C(=O)N/C(=C2/OCCN2C)[P+](c2ccccc2)(c2ccccc2)c2ccccc2)cc1,101% (inactive)
2,CN(C)c1ccc(/C=C/c2nc3ccccc3c(=O)n2CC(=O)Nc2ccc(Cl)cc2)cc1,22.4% (inactive)
3,Cc1ccc(CNC(=O)Cc2ccc3c(c2)CN(C2CCC(=O)NC2=O)C3=O)cc1 (stereo not given),-8.37% (active)
4,Cc1ccn2c(C(=O)c3ccccc3)cc(-c3cc(-c4ccc(N(C)C)cc4)c(C#N)c(N)n3)c2c1,50.8% (inactive)
5,CCOP(=O)(OCC)O[C@H]1CCC(=O)[C@@H]2[C@H]1[C@H]1C[C@@H]3[C@@]4(C)CCCC(C)(C(=O)OC)[C@@H]4CC[C@@]23C=C1C(C)C (stereo not given in full),44.3% (inactive)
6,C#CCNC(=O)CCC(=O)OC[C@]12CC[C@@H](C(=C)C)[C@@H]1C1CC[C@@H]3[C@@]4(C)CCCNC(C)(C)[C@@H]4CC[C@@]3(C)[C@]1(C)CC2 (stereo not given in full),-75.1% (active)
7,C/C(=N\N=C\c1ccc(N(C)C)cc1)c1ccc2c(c1)Nc1ccccc1S2,26.6% (inactive)
8,O=C(Nc1ccc(Cl)c([N+](=O)[O-])c1)Nc1ccc(Cl)c([N+](=O)[O-])c1,6.5% (active)
9,COc1ccc(CN2[C@H](C(=O)NCc3ccc(C(=O)NO)cc3)Cc3c([nH]c4ccccc34)[C@H]2C2CC2)cc1,84% (inactive)
10,O=C(NO)c1ccc(CNC(=O)[C@H]2Cc3c([nH]c4ccccc34)[C@H](c3ccc(Cl)cc3)N2)cc1,42% (inactive)
11,O=C(Cn1nc(-c2ccccc2)ccc1=O)NN1C(=O)c2ccccc2C1=O,91.2% (inactive)
12,OCc1[nH]nc2cc(Nc3ncc4ccc(Br)c(OC5CCC(O)CC5)c4n3)ccc12 (stereo not given),-3.04% (active)
13,COc1cc2c3c(n(CCCNCCO)c(=O)c2cc1OC)-c1nc2c(cc1C3=O)OCO2,84.1% (inactive)
14,COc1ccc(CN2[C@H](C(=O)NCCCCCCC(=O)NO)Cc3c([nH]c4ccccc34)[C@H]2C2CC2)cc1,61.9% (inactive)
15,COc1ccc(C2N(c3ccc(Br)cc3)N=C(C(C)=O)N2[C@H]2[C@H](OC(C)=O)O[C@H](COC(C)=O)[C@@H](OC(C)=O)[C@@H]2OC(C)=O)cc1 (stereo not given in full),62.1% (inactive)
16,CN1C(=O)N(C)C2SC(N/N=C/c3cccs3)=NC21 (stereo not given),-15.2% (active)
17,Cc1cc(C)nc(/N=C(\N)Nc2ccc(S(=O)(=O)Nc3nc(C)cc(C)n3)cc2)n1,110% (inactive)
18,O=C(Cc1ccc2c(c1)CN(C1CCC(=O)NC1=O)C2=O)NCCc1ccccc1 (stereo not given),28.4% (inactive)
19,CCNCCCn1c2c(c3cc(OC)c(OC)cc3c1=O)C(=O)c1cc3c(nc1-2)OCO3,-30.8% (active)

row,Structure (SMILES),growth
1,O=C(CNc1nc(-c2ccccc2)cs1)Nc1ccc(Cl)cc1[N+](=O)[O-],-30.7% (active)
2,Cc1ccc2nc(-c3ccc(-c4nnc(SCC(=O)Nc5ccc(Cl)cc5)o4)cc3)[nH]c2c1,23.2% (inactive)
3,Cc1ccc(C(=O)NNC(=O)CSc2nc3ccccc3c(=O)[nH]2)cc1,101% (inactive)
4,CN(C)CCNC(=O)OCCCCOc1cc(O)c2c(=O)cc(-c3ccccc3)oc2c1,27.9% (inactive)
5,CCCCSc1nc(Nc2ccc(/C(C)=N/NC(N)=S)cc2)c(C#N)c(-c2ccccc2)n1,25.3% (inactive)
6,O=c1[nH]c2ccccc2cc1CSc1ccc(Nc2nccc(-c3ccc4c(c3)OCO4)n2)cc1,83.7% (inactive)
7,COc1cc2oc(-c3cccc(C(=O)Nc4ccc(Cl)cc4)c3)cc(=O)c2c(OCCNC(=O)CNC(=O)OC(C)(C)C)c1OC,50.6% (inactive)
8,Cc1ccc2nc(-c3ccc(-c4nnc(SCC(=O)Nc5ccc(Br)cc5)o4)cc3)[nH]c2c1,61.3% (inactive)
9,COc1ccc(CN2[C@@H](C(=O)NCc3ccc(C(=O)NO)cc3)Cc3c([nH]c4ccccc34)[C@@H]2C)cc1,68.8% (inactive)
10,O=C(CNc1nc(-c2ccccc2)cs1)Nc1cccc(Cl)c1,19.5% (inactive)
11,NS(=O)(=O)c1ccc(NC(=O)CSc2ccc(-c3ccc(Cl)cc3)nn2)c(Br)c1,70% (inactive)
12,Clc1ccc2c(N/N=C/c3c[nH]c4ccc(Br)cc34)ccnc2c1,-77.5% (active)
13,Cc1ccc(-c2ccc(SCC(=O)Nc3ccc(S(N)(=O)=O)cc3Br)nn2)cc1,65% (inactive)
14,CC(=O)Nc1ccc(-c2cn(-c3cccc(C(=O)Nc4cccc(OC(F)(F)F)c4)c3)nn2)cn1,97.7% (inactive)
15,CCOC(=O)N/C(=C1/OCCN1C)[P+](c1ccccc1)(c1ccccc1)c1ccccc1,106% (inactive)
16,O=C(NO)c1ccc(CNc2nc(-c3ccccc3)c3ccccc3n2)cc1,-44.5% (active)
17,Cc1cc(C)nc(NS(=O)(=O)c2ccc(N/C(N)=N/c3nccc(-c4cccs4)n3)cc2)n1,101% (inactive)
18,COc1cnc2c(c1)C(=O)c1c-2n(CCCNCCO)c(=O)c2cc(OC)c(OC)cc12,88% (inactive)
